Data taken from PubChem BioAssay (Tox21).
Values joined by “and” are separate entries in the source; they are usually repeats but may differ in a detail not shown here. Equal values may be shown once. Records with an inconclusive call do not appear. Some structures have more than one record in an assay (separate samples or runs), and their calls can disagree. Active and inactive are the calls of the source. Unless noted, calls follow the shape of the dose curve; as a rule, active = well fitted curve in the direction sought with a large enough effect in the repeat runs; inconclusive = weak or mixed curves; inactive = no such curve, though single readings can be large; an effect the other way counts as inactive or inconclusive.

Columns and labels:
[1] = target: Retinoic acid receptor RXR-alpha (Homo sapiens) (UniProt P19793); assay: qHTS assay to identify small molecule agonists of the RXR signaling pathway (AID 1159527; calls by dose curve; also: nearly all actives have a fitted effect of over 35% in size; also: potency is read from the fitted curve at half-maximal effect)
Chain of Retinoic acid receptor RXR-alpha (Homo sapiens) (P19793 whole entry, looked up): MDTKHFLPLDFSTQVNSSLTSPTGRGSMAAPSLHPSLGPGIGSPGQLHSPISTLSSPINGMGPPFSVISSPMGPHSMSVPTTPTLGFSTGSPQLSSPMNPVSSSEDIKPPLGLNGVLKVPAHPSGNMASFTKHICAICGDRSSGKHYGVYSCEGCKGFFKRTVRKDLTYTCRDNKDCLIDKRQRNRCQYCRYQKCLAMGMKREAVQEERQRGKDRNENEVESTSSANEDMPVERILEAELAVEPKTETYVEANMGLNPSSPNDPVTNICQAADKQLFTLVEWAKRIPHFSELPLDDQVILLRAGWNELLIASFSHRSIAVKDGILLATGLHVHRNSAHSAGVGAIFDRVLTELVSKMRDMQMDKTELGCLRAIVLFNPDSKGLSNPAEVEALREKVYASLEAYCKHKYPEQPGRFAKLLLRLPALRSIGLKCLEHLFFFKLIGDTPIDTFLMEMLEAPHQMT
Method in brief: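 GeneBLAzer RXR-alpha-UAS-bla HEK 293T cells in 2% charcoal-stripped FBS medium were exposed to compounds for 16 hr at 37 C in agonist mode. Beta-lactamase reporter read as 460/530 nm FRET ratio after 2 hr substrate loading.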

[2] = qHTS assay to identify small molecule agonists of the RXR signaling pathway - cell viability counter screen (AID 1159529); also: series mostly up to about 77 µM; nearly all actives have a fitted effect of over 50% in size
Method in brief: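 RXR-alpha-UAS-bla HEK 293T cells in medium with 2% charcoal-stripped FBS were pre-incubated 5 hr, then compound-treated 16 hr at 37 C. Viability was read by CellTiter-Glo luminescence in the same wells as the beta-lactamase assay, with tetraoctyl ammonium bromide as positive control.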

[3] = qHTS assay to identify small molecule antagonists of the retinoid acid receptor (RAR) signaling pathway - cell viability counter screen (AID 1159551); also: nearly all actives have a fitted effect of over 35% in size
Method in brief: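 Cytotoxicity counter screen: ATP content quantified by CellTiter-Glo luminescence in C3RL4 cells treated 6 hr at 37 C with compound and retinol (1 uM final). Cells plated at 1,000/well and cultured overnight before dosing.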

[4] = qHTS assay to identify small molecule antagonists of the retinoic acid receptor (RAR) signaling pathway (AID 1159552; also: nearly all actives have a fitted effect of over 50% in size)
Method in brief: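 Retinol signaling pathway inhibitors screened in C3RL4 RARE-luciferase reporter cells seeded overnight at 37 C, then compounds added with 1 uM (final) retinol as pathway substrate. After 6 hr at 37 C, luciferase luminescence read after 30 min at room temperature.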

[5] = qHTS assay to identify small molecule antagonists of the estrogen related receptor (ERR) signaling pathway from Tox21 library - cell viability counter screen (AID 1224834); also: nearly all actives have a fitted effect of over 30% in size
Method in brief: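 CellTiter-Fluor fluorescence, read after 30 min at 37 C, measures viability of ERR cells. Cells plated at 2,000/well and incubated 6 h before pin-tool compound addition, then exposed 17.5 hours at 37 C.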

[6] = target: Luciferin 4-monooxygenase (Photinus pyralis) (UniProt P08659); assay: qHTS assay to identify small molecule inhibitors of firefly luciferase (AID 1224835); also: nearly all actives have a fitted effect of over 25% in size; also: potency is read from the fitted curve at half-maximal effect
Chain of Luciferin 4-monooxygenase (Photinus pyralis) (P08659 whole entry, looked up): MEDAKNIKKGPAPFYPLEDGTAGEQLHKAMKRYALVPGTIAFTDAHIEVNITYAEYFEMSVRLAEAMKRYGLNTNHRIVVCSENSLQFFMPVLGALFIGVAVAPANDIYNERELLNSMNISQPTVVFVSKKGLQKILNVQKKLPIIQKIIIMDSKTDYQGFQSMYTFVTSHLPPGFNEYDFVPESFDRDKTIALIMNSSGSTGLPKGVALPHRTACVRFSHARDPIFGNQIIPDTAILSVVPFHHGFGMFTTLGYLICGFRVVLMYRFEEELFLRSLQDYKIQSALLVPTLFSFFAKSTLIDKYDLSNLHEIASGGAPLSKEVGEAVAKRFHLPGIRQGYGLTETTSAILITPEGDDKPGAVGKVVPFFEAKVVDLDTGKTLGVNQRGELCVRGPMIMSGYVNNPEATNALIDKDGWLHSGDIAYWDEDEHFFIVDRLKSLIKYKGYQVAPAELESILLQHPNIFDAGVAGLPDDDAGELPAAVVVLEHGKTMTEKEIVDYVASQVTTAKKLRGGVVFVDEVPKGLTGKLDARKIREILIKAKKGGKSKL
Method in brief: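 Inhibition of purified Photinus luciferase is measured by luminescence. Substrate levels (D-luciferin, ATP) sit at their KM values. Each compound is tested in a concentration series.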

[7] = qHTS assay to identify small molecule agonists of the constitutive androstane receptor (CAR) signaling pathway - cell viability counter screen (AID 1224836); also: series mostly up to about 92 µM; nearly all actives have a fitted effect of over 45% in size
Method in brief: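 HepG2 cells stably carrying hCAR and a CYP2B6-2.2kb reporter; 15-concentration compounds plus PK11195 (final 0.75 uM), 23 hr at 37 C/5% CO2. Viability read by CellTiter-Fluor fluorescence.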

[8] = qHTS assay to identify small molecule antagonists of the constitutive androstane receptor (CAR) signaling pathway - cell viability counter screen (AID 1224837); also: series mostly up to about 92 µM; nearly all actives have a fitted effect of over 45% in size
Method in brief: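 Cytotoxicity counter-screen: CellTiter-Fluor fluorescence after 23 h compound exposure (15-point qHTS) in double-stable HepG2-CYP2B6-hCAR cells, with 50 nM CITCO added.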

[9] = target: Nuclear receptor subfamily 1 group I member 3 (Homo sapiens) (UniProt Q14994); assay: qHTS assay to identify small molecule antagonists of the constitutive androstane receptor (CAR) signaling pathway (AID 1224838);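 also: HepG2 cells stably expressing hCAR with CYP2B6 luciferase reporter stimulated by CITCO; nearly all actives have a fitted effect of over 40% in size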
Chain of Nuclear receptor subfamily 1 group I member 3 (Homo sapiens) (Q14994 whole entry, looked up): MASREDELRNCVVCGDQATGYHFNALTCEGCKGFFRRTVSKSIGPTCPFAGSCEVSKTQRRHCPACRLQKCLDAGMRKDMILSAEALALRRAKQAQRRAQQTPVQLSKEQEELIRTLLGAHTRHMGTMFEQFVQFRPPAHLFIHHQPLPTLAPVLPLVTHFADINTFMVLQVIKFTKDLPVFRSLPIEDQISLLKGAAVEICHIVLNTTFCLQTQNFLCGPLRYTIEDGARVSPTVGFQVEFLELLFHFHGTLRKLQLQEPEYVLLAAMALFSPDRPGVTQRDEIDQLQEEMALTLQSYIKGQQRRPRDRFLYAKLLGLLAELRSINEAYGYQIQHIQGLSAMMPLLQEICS
Method in brief: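 Antagonism measured as luciferase signal (ONE-Glo, 30 min, room temperature) in CAR-stimulated cells: HepG2-CYP2B6-hCAR double-stable line exposed 24 hr at 37 C to compound in a 15-point series plus 50 nM CITCO.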

[10] = target: Nuclear receptor subfamily 1 group I member 3 (Homo sapiens) (UniProt Q14994); assay: qHTS assay to identify small molecule agonists of the constitutive androstane receptor (CAR) signaling pathway (AID 1224839); also: nearly all actives have a fitted effect of over 15% in size; also: potency is read from the fitted curve at half-maximal effect
Method in brief: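 HepG2 cells stably co-transfected with hCAR and a CYP2B6-2.2kb luciferase reporter; compounds at 15 concentrations with 0.75 uM PK11195 present. After 24 hr at 37 C, luciferase read by ONE-Glo luminescence.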

[11] = qHTS assay to identify small molecule antagonists of the estrogen related receptor signaling pathway with the pleiotropic PPARgamma coactivator (PGC) from Tox21 10K library - cell viability counter screen (AID 1224840; active = well fitted cell-killing curve with a large enough effect in the repeat runs, not every such curve was filed as active; also: nearly all actives have a fitted effect of over 40% in size)
Method in brief: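 Counter-screen for cytotoxicity: after 17.5 h compound exposure at 37 C, CellTiter-Fluor reagent added to PGC/ERR cells for 30 min and fluorescence read. Cells were seeded at 2,000 per well 6 h before dosing.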

[12] = qHTS assay to identify small molecule antagonists of the estrogen related receptor signaling pathway with the pleiotropic PPARgamma coactivator (PGC) from Tox21 10K library (AID 1224841; call rule not given here; also: actives are mostly falling curves and most rising ones were filed inactive; nearly all actives have a fitted effect of over 50% in size; also: potency is read from the fitted curve at half-maximal effect)
Method in brief: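 Luminescence (One-Glo, 30 min at room temperature) after 18 h compound treatment at 37 C of PGC/ERR reporter cells plated at 2,000 cells/well and settled 6 h beforehand.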

[13] = qHTS assay to identify small molecule agonists of the estrogen related receptor signaling pathway with the pleiotropic PPARgamma coactivator (PGC) from Tox21 10K library (AID 1224842); also: nearly all actives have a fitted effect of over 15% in size
Method in brief: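 Luminescence from One-Glo (30 min, room temperature) measured after PGC/ERR cells had 18 h at 37 C with pinned compound (23 nL in DMSO). Cells had been seeded at 2,000 per well and pre-incubated 6 h.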

[14] = qHTS assay to identify small molecule agonists of the retinoic acid receptor (RAR) signaling pathway (AID 1159553)
Method in brief: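 Luminescence was measured 30 min after luciferase reagent addition at room temperature. Before that, C3RL4 reporter cells (1,000 per well, plated overnight) were treated with compound for 6 hr at 37 C and 5% CO2.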

[15] = qHTS assay to identify small molecule antagonists of the estrogen related receptor (ERR) signaling pathway (AID 1224819; also: series mostly up to about 46 µM; nearly all actives have a fitted effect of over 50% in size)
Method in brief: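 LOPAC library screened for antagonism as reduced One-Glo luminescence in ERR reporter cells (2,000/well). Compounds were added after 6 h pre-incubation and left 18 h at 37C; reading followed a 30 min room-temperature reagent step.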

[16] = qHTS assay to identify small molecule agonists of the estrogen related receptor (ERR) signaling pathway (AID 1224820)
Method in brief: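 After 6 h plating (2,000 cells/well) and 18 h compound treatment at 37 C, ERR cells were lysed with One-Glo and luminescence read after 30 min at room temperature.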

[17] = system: estrogen-related receptor alpha (ERRalpha) with PGC-1alpha coactivator, human; assay: qHTS assay to identify small molecule antagonists of the estrogen related receptor signaling pathway with the pleiotropic PPARgamma coactivator (PGC) (AID 1224821; calls by dose curve)
Method in brief: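 Luminescence from One-Glo luciferase reagent (30 min, room temperature) measured after 18 h compound treatment at 37 °C. Cells carry the PGC/ERR reporter and were seeded 6 h prior to dosing.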

[18] = qHTS assay to identify small molecule antagonists of the estrogen related receptor signaling pathway with the pleiotropic PPARgamma coactivator (PGC) cell viability counter screen (AID 1224822; also: series mostly up to about 46 µM)
Method in brief: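 Viability counter-screen read by fluorescence intensity after 30 min with CellTiter-Fluor at 37 C; PGC/ERR reporter cells were exposed to compounds for 17.5 h at 37 C following a 6 h preincubation.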

[19] = qHTS assay to identify small molecule agonists of the estrogen related receptor signaling pathway with the pleiotropic PPARgamma coactivator (PGC) (AID 1224823)
Method in brief: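 Luminescence from One-Glo reagent (30 min, room temperature) was read after 18 h compound treatment at 37 C of PGC/ERR cells plated 6 h beforehand; compounds delivered in DMSO by pin tool.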

Measured: Potency

COc1ccc2c(c1)c(CC(=O)OCC(=O)O)c(C)n2C(=O)c1ccc(Cl)cc1
inactive: [1] | [2] | [3] | [4] | [5] | [6] | [7] | [8] | [9] | [10] | [11] | [12] | [13]

N#Cc1ccc(C2CCCc3cncn32)cc1 (stereo not given)
inactive: [2] | [3] | [4] | [14] | [5] | [6] | [7] | [8] | [9] | [10] | [12] | [13]

COC(=O)c1c(Cl)c(Cl)c(C(=O)OC)c(Cl)c1Cl
inactive: [2] | [3] | [15] | [16] | [17] | [18] | [19] | [5] | [6] | [7] | [8] | [9] | [11] | [12] | [13]
inactive and 5.49 µM (active): [1]
active: [10] 54.5 µM and 8.63 µM

COCCc1ccc(OCC(O)CNC(C)C)cc1 (stereo not given)
inactive: [1] | [2] | [3] | [14] | [15] | [16] | [17] | [18] | [19] | [5] | [6] | [7] | [8] | [9] | [10] | [11] | [12] | [13]

O=C1CC2CC1C1CCCC21 (stereo not given)
inactive: [1] | [2] | [3] | [4] | [5] | [6] | [7] | [8] | [9] | [10] | [11] | [12] | [13]

CC(C)(c1ccc(O)cc1)c1ccc(O)cc1
active: [6] 39.5 µM and 36.2 µM | [10] 30.3 µM and 11.1 µM | [12] 60.4 µM and 60.4 µM [inhibitor]
inactive: [2] | [3] | [4] | [14] | [15] | [16] | [17] | [18] | [19] | [7] | [8] | [9]

COc1c(N2C[C@@H]3CCCN[C@@H]3C2)c(F)cc2c(=O)c(C(=O)O)cn(C3CC3)c12
inactive: [1] | [2] | [3] | [4] | [5] | [6] | [7] | [8] | [9] | [10] | [11] | [12]

C=CCS(=O)(=O)O
inactive: [1] | [2] | [3] | [4] | [5] | [6] | [7] | [8] | [9] | [10] | [12] | [13]

CCO[Si](CCC1CCC2OC2C1)(OCC)OCC (stereo not given)
inactive: [1] | [2] | [3] | [4] | [5] | [6] | [7] | [8] | [9] | [10] | [11] | [12] | [13]
